± gives the standard deviation of the averaged measurements.
System: lanierone-responsive B-neuron OSN class (ItypOR36)
Assay: net action potential response of lanierone B-neuron (blank-subtracted) (spikes/s (Hz)); higher = stronger excitation
Details: 10 µg on filter paper, neuron: B neuron (small spike amplitude)
Method: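 Single sensillum recordings from antennal olfactory sensilla of live adult Ips typographus. Each compound was 10 µg in paraffin oil, delivered as a 0.5 s puff. Net response = spikes in the first 0.5 s of response minus the 0.5 s pre-stimulus count, doubled to give Hz, with blank response subtracted. Values are for the small-spike lanierone-responsive B-neuron (putatively expressing ItypOR36), recorded in sensilla co-housing the A-neuron class; N = 1-4, averaged.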

[1] = co-localized A-neuron class: (4S)-cis-verbenol
[2] = co-localized A-neuron class: (5S,7S)-trans-conophthorin
[3] = co-localized A-neuron class: (+)-isopinocamphone
[4] = co-localized A-neuron class: (+)-trans-4-thujanol
[5] = co-localized A-neuron class: ipsdienol
[6] = co-localized A-neuron class: myrcene
[7] = co-localized A-neuron class: p-cymene

SMILES | net action potential response [1] | net action potential response [2] | net action potential response [3] | net action potential response [4] | net action potential response [5] | net action potential response [6] | net action potential response [7]
Cc1ccccc1 [Toluene] | 2 ± 4 | -1 ± 5 | -4 | 1 ± 1.1 | -2 ± 3.5 | 0 | 0
O=Cc1ccccc1 [Benzaldehyde] | 0 ± 3.5 | 0.667 ± 1.1 | -2.67 ± 3.1 | -2.5 ± 10 | 2 ± 7.2 | -6 | 0
C=CCc1ccc(OC)cc1 [Estragole] | 1.33 ± 7.6 | 0 ± 7.8 | 0 ± 2 | 0 ± 4.3 | 4 ± 5.3 | -8 | -2.67 ± 1.1

Reference: the supplement of paper PMC11577813, “Eurasian spruce bark beetle detects lanierone using a highly expressed specialist odorant receptor, present in several functional sensillum types” (BMC Biology, 2024)
